Source: PubChem
pAkt inh – Akt phosphorylation inhibition; Neuro2A IGF-stimulated pAkt S473 HTRF, 20 min; stronger effect = lower value; activity change, % for hits at 50 µM; actives 0.32% (n = 360,000); in the data active = activity change below about -80%; inconclusive = mostly about -51% to -80%
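Neuro2A cells in DMEM with 0.5% FBS, overnight at 37 deg C, given compound at single 50 µM final, then IGF (6 nM final) for 20 min at 37 deg C. Lysed; phospho-Akt Ser473 by HTRF after 24 h, 665/615 ratio.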
gsp antag – gsp mutant antagonism | gsp-mutant cells, cAMP HTRF, 30 min | actives 0.4% (n = 340,000) | Potency, µM (series often up to 76.9 µM), usual class: inhibitors | AID 624288; calls by dose curve; cell line not stated here;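 note: intracellular cAMP measured with PDE inhibitor Ro 20-1724 present during compound exposure; nearly all actives have a fitted effect of over 65% in size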
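HTRF cAMP read-out (cAMP-d2 plus anti-cAMP antibody-K in lysis buffer, 30 min RT). Before lysis, cells are exposed to compounds with […] for 30 min at 37C in DPBS containing Ca/Mg, BSA and Tween 20.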
RXFP1 antagonist – antagonists of human relaxin receptor RXFP1; HEK293-RXFP1, relaxin-stimulated cAMP HTRF, 30 min; stronger effect = lower value; activity change, negative = inhibition, % at 57.5 µM; actives 0.59% (n = 350,000);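 active = activity change of -60% or lower, but not beyond a set lower limit; inconclusive = change between -60% and -40%, or beyond the set limit; inactive = change above -40%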
Target sequence (Q9HBX9 whole entry, looked up): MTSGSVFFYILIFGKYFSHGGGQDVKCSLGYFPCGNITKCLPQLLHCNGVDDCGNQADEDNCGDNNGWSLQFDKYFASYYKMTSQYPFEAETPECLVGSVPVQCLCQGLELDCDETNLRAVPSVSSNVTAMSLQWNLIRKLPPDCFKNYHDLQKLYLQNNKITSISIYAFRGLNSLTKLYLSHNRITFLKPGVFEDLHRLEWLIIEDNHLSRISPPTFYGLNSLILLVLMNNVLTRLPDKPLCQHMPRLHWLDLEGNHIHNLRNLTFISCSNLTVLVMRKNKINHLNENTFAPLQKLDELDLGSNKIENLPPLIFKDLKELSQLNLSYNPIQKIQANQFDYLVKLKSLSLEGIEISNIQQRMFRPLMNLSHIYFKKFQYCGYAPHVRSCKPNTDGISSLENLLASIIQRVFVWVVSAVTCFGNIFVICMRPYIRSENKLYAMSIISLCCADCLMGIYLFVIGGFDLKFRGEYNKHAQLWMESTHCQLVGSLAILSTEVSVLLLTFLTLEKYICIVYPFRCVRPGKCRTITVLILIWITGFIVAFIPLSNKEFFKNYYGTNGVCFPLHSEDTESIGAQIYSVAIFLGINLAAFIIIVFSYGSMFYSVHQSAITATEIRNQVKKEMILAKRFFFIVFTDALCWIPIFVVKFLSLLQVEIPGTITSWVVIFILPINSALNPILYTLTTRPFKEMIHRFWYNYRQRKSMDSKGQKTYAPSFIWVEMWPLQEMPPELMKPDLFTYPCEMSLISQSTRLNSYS
gsp ag – agonists of gsp mutant (McCune-Albright syndrome); gsp mutant cells, cAMP HTRF, 30 min; Potency, µM (doses to about 76.9 µM), most hits filed as activators; actives 0.13% (n = 340,000); AID 624287; active = well fitted activation curve with a large enough effect; inconclusive = small, poorly fitted or top-dose-only effect, or another doubt; inactive = no such curve, though single readings can be large or run the other way; cell line not stated here;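 note: phosphodiesterase inhibitor Ro 20-1724 added with compounds to block cAMP breakdown; nearly all actives have a fitted effect of over 60% in size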
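Cells in DMEM/10% FBS with G418 were pretreated with compounds in DMSO plus […] (300 uM stock) for 30 min at 37C. cAMP was measured by HTRF (cAMP-d2 plus anti-cAMP antibody-K) after 30 min at room temperature.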
RXFP1 ag – activates the human relaxin receptor RXFP1. Q9HBX9. HEK293T-RXFP1 cAMP TR-FRET, 30 min; response scale: percent of porcine relaxin response, buffer zero. Potency, µM (highest dose often 57.5 µM), actives largely listed as activators. actives 0.3% (n = 370,000). AID 2676; active = well fitted activation curve with a large enough effect; inconclusive = small, poorly fitted or top-dose-only effect; note: nearly all actives have a fitted effect of over 60% in size
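HEK293 cells stably expressing RXFP1, treated 30 min at 37C with compounds plus PDE4 inhibitor Ro 20174; cAMP measured by HTRF TR-FRET. Normalized to buffer and 29 nM porcine relaxin; EC50 by Hill fit.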
Each line names hits and unclear results; the compound was inactive in the other large screens; ! = a repeat was not active. Sampled rows, rich in hits. Any-hit rate of the full collection: about 1.2%.

CCN(CC)CC(=O)OCC(=O)[C@@]1(O)CC[C@H]2[C@@H]3CCC4=CC(=O)CC[C@]4(C)[C@H]3[C@@H](O)C[C@@]21C	none (no result: pAkt inh, gsp antag, gsp ag, RXFP1 ag)
CCOc1ccccc1NC(=O)Nc1cc2c(cc1N1CCCCC1)n(CC)c(=O)n2CC	none (no result: pAkt inh, gsp antag, gsp ag)
O=C1CCCC/C1=C\Nc1ccc(O)cc1	none (no result: pAkt inh)
O=C(CN(Cc1ccco1)C(=O)CNS(=O)(=O)c1ccccc1)NCc1ccccc1	pAkt inh -120%
O=C(Nc1nc(=O)c2ccccc2s1)c1ccc(F)cc1	none
O=Cc1ccc(N2CCCC2)c([N+](=O)[O-])c1	none
CCN(CC)c1ccc(/C=C2\SC(=O)N(C(C)C)C2=O)o1	RXFP1 antagonist -83
CC(=O)c1ccc(N2CCN(c3ncnc4c3nc3n4CCCC3)CC2)cc1	none (no result: pAkt inh, gsp antag, gsp ag)
CCC(C(=O)NCCc1ccc(C)cc1)n1nc(C)c2c(C)n(-c3ccccc3)nc2c1=O (configuration not stated)	gsp antag 50µM, gsp ag inconclusive
CCCCN1C(=O)C(O)(c2c(C)[nH]c3ccccc23)c2cc(Br)ccc21 (configuration not stated)	RXFP1 antagonist -103 (no result: pAkt inh, gsp antag, gsp ag)
O=C(c1ccco1)N(Cc1cccs1)c1ccc(F)cc1	none (no result: pAkt inh, gsp antag, RXFP1 antagonist, gsp ag)
CCOC(=O)c1nnc(-c2ccc(C)cc2)nc1N1CCSCC1	RXFP1 antagonist -68
CCc1ccccc1NC(=O)C1CCCN(C(=O)c2cnn(-c3ccccc3)c2-n2cccc2)C1 (configuration not stated)	none (no result: pAkt inh, gsp antag, RXFP1 antagonist, gsp ag)
O=C(CSc1nnc(-c2ccncc2)n1Cc1ccco1)Nc1nc(-c2ccccc2)cs1	gsp antag 35µM
CCOc1ccccc1N(CC(=O)Nc1ccc(S(=O)(=O)N2CCOCC2)cc1)S(C)(=O)=O	none
CCOc1ccc(CCNC(=O)c2nn(C)c3c2CSc2ccccc2-3)cc1	none (no result: pAkt inh, gsp antag, gsp ag)
CCOCCCNC(=O)c1cn(C)c2ccc(S(=O)(=O)N3CCCC3)cc2c1=O	none
N#C/C(=C\c1ccc(-c2cc(Cl)ccc2Cl)o1)C(=O)Nc1ccccc1C(=O)O	none (no result: pAkt inh, gsp antag, RXFP1 antagonist, gsp ag)
CC(C)N(Cc1ccccc1)C(=O)COC(=O)c1cnc(Cl)c(Cl)c1	RXFP1 antagonist -72 (no result: RXFP1 ag)
Cc1ccc(CNC(=O)CCCc2nnc3n(C)c(=O)c4sccc4n23)cc1	RXFP1 ag inconclusive (no result: pAkt inh, gsp antag, gsp ag)
COc1ccc(C(=O)Nc2nc(C)c(C)s2)cc1OC	gsp ag inconclusive
CC(C)CCNC(=O)C1CCN(C(=O)c2cc3sccc3n2Cc2ccc(Cl)cc2)CC1	none (no result: pAkt inh, gsp antag, gsp ag)
CCOC(=O)c1ccc(NC(=O)/C=C/c2cccs2)cc1	gsp antag inconclusive, RXFP1 antagonist -102, gsp ag inconclusive
CCn1c(SCC(=O)NCCOC)nc2sc3c(c2c1=O)CCCC3	pAkt inh -80%
CN1C(=O)CC(N2CCN(CC(=O)N3CCCC3)CC2)C1=O (configuration not stated)	pAkt inh -113%
C=CCOC(=O)C1CC=CCC1C(=O)Oc1ccc(F)cc1F (configuration not stated)	pAkt inh -80%
O=C(O)CC(NS(=O)(=O)c1ccc(Cl)s1)c1ccccc1 (configuration not stated)	none (no result: pAkt inh, gsp antag, gsp ag)
COc1ccc(N2C(=O)C(Cl)=C(Oc3cccc(OC)c3)C2=O)cc1	gsp antag 28µM
COc1ccccc1/C=C/c1nc2ccccc2n1C(C)C	none (no result: pAkt inh, gsp antag, RXFP1 antagonist, gsp ag)
Cc1ccc(-c2nn(-c3ccccc3)cc2CO)cc1	none
O=C(CN1C(=O)c2ccccc2S1(=O)=O)NC(Nc1ccccc1F)C(Cl)(Cl)Cl (configuration not stated)	RXFP1 antagonist -105
CC(Oc1ccccc1)C(=O)NC1CCCCCCC1 (configuration not stated)	none
COc1ccc(NC(=O)c2c(C)oc3ccc(O)c(CN4CCCCCC4)c23)cc1Cl	none (no result: pAkt inh, gsp antag, gsp ag)
CCN(CC)CCOc1ccc(C(O)(Cc2ccc(Cl)cc2)c2ccc(C)cc2)cc1 (configuration not stated)	RXFP1 antagonist -91 (no result: pAkt inh, gsp antag, gsp ag, RXFP1 ag)
Cc1ccccc1CS(=O)(=O)c1ncc(Cl)c(C(=O)Nc2ccc(F)cc2)n1	RXFP1 antagonist -104, gsp ag inconclusive (no result: pAkt inh)
COc1cc2cc(CCOC(=O)c3ccc(C#N)cc3)oc(=O)c2cc1OC	none (no result: RXFP1 antagonist, gsp ag)
O=C1c2ccccc2NC(c2ccc(Br)s2)N1O (configuration not stated)	gsp ag 16µM (no result: RXFP1 ag)
COc1ccc2c3c(c(=O)oc2c1)C1O[C@](c2ccsc2)(Cc2cc(C#N)ccc21)O3	none (no result: pAkt inh, gsp antag, RXFP1 antagonist, gsp ag)
Cc1nn(-c2ccc3nnc(C)n3n2)c(C)c1CCC(=O)Nc1ccc(OC(F)(F)F)cc1	none (no result: pAkt inh, gsp antag, gsp ag)
O=C(CSc1nnc2scc(-c3ccccc3)n12)NCc1ccc2c(c1)OCO2	gsp ag inconclusive
CCOC(=O)c1sc(NC(=O)CCC(=O)O)nc1C	RXFP1 antagonist -85, gsp ag inconclusive
CC(C)CN1C(=O)c2ccc(C(=O)Nc3ccc(O)cc3C(=O)O)cc2C1=O	none
CC(C)(C)C(=O)COC(=O)c1ccc(N)c([N+](=O)[O-])c1	none
O=C(CN1C(=O)/C(=C/c2ccc(C(F)(F)F)cc2)Sc2ccccc21)NCCCN1CCOCC1	RXFP1 antagonist -109
O=C(c1ccc(CS(=O)Cc2ccc(Cl)cc2)o1)N1CCN(c2cccc(Cl)c2)CC1 (configuration not stated)	gsp antag 32µM
CCS(=O)(=O)c1nc(S(=O)(=O)c2ccc(C)cc2)c(N2CC(C)OC(C)C2)s1 (configuration not stated)	gsp ag inconclusive, RXFP1 ag 28µM
CCOC(=O)C1CCN(S(=O)(=O)c2cc(Cl)c(C)cc2OC)CC1	pAkt inh -105%
O=C1NC(=S)SC1=Cc1ccc(F)cc1	none (no result: RXFP1 ag)
CCOC(=O)COc1cc(-n2c(=S)[nH]c3cc(OC)c(OC)cc3c2=O)c(Cl)cc1Cl	gsp antag 13µM
CN(C)c1ccc(CN2CCc3nc(N4CCN(c5ccccn5)CC4)ncc3C2)cc1	RXFP1 antagonist -63 (no result: pAkt inh, gsp antag, gsp ag)
CCc1ccc(C(=O)NC(Cc2c[nH]c3ccccc23)C(=O)OCC(=O)c2ccc(Br)cc2)cc1 (configuration not stated)	none (no result: pAkt inh, gsp antag, gsp ag)
CCN(CC)C(=O)c1ccc2nc(-c3ccccc3)c(-c3ccccc3)nc2c1	none
COc1cccc(NC(=O)CSc2nnc(-c3cccs3)n2C)c1	pAkt inh -107%
COc1ccc(NC(=O)Cn2c(=O)n(Cc3ccccc3Cl)c(=O)c3cc(OC)c(OC)cc32)cc1OC	RXFP1 ag 25.1µM (no result: pAkt inh, gsp antag, RXFP1 antagonist, gsp ag)
Cc1ccccc1C(=O)Nc1cccc(NC(=O)c2ccc(C(C)(C)C)cc2)c1	none (no result: pAkt inh, gsp antag, gsp ag)
Cc1ccc2nc(N(CCCN(C)C)C(=O)c3ccc(S(=O)(=O)N4CCc5ccccc5C4)cc3)sc2c1	RXFP1 antagonist -65
